{"source": "PubChem BioAssay (NCATS)", "note": "Records with an inconclusive call do not appear. The source made the active and inactive calls. Calls follow the shape of the dose curve; as a rule, active = well fitted curve in the direction sought with a large enough effect; inconclusive = small, poorly fitted or top-dose-only effect, or effect the other way, or another doubt; inactive = no such curve, though single readings can be large or run the other way."}
{"molecular_target": "Transient receptor potential cation channel subfamily V member 1 (Homo sapiens) (UniProt Q8NER1)", "sequence (Q8NER1 whole entry, looked up)": "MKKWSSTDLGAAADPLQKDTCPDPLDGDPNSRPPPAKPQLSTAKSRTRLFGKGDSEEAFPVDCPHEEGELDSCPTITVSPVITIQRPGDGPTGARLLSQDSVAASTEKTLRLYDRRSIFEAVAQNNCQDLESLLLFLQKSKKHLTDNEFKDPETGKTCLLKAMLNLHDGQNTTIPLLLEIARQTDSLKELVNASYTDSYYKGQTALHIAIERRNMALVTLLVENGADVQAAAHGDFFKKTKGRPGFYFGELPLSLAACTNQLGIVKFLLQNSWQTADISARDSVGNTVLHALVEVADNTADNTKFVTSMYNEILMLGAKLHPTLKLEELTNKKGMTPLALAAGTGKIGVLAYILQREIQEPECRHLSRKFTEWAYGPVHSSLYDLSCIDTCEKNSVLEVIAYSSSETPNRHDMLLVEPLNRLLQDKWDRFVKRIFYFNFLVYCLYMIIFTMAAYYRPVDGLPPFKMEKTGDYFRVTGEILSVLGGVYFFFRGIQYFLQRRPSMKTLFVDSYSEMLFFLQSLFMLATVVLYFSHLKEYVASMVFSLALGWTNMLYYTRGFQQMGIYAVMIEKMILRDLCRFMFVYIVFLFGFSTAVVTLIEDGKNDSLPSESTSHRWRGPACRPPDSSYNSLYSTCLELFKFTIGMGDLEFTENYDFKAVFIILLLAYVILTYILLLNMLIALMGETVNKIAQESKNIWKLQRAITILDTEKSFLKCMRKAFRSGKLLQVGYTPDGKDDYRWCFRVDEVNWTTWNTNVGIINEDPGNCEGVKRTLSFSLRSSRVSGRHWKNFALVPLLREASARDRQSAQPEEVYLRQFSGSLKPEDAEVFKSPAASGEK", "experiment": "HTS Assay for Compounds that Act as Enhancers of the Vanilloid Receptor 1 (AID 488979)", "settings": "TRPV1-expressing cells, enhancer of channel activity, stimulated with capsaicin at EC20; series mostly up to 41.7 µM", "text": "The transient receptor potential ion channel, family V, number 1, (TRPV1) is one of the most important molecular transducers of painful stimuli and a potential target for analgesic drug development. Although recent clinical trials with orthosteric antagonists have not produced a successful drug because of a hyperthermia side effect and their tendency to block thermal noxious pain, this ion channel is undeniably well placed in the pain pathway, and the idea of blocking pain signals before they enter the CNS is an excellent concept and of proven efficacy when TRPV1 agonists are used. We propose a new approach involving allosteric modulation to impose an activity-dependent constraint within the context of inflammation and tissue damage that would alter the responsiveness of the channel in a way that an orthosteric vanilloid antagonist cannot achieve. We believe that the allosteric modulator approach has not been explored for this target.\nThe main goal of this proposal is to identify additional, new, potent allosteric modulators of TRPV1 that can be used to investigate TRPV1 function. Our recent report provides evidence of proof of concept, but the compounds are just at the edge of utility in terms of potency. […] The question of whether they can be used as analgesic agents is complex, but if suitable compounds are identified then testing for analgesic properties will be conducted.\nUpon TRPV1 activation in TRPV1 cells, the channel opens and extracellular cations flow through the channel into the cytosol. A calcium binding dye (Fluo-8) becomes fluorescent when bound to calcium. This dye is pre-loaded into cells and is used as a marker for calcium influx.\nThe amount of accumulated calcium is precisely quantified using the FDSS kinetic reader and the calcium dye.\nFor the HTS assay, freshly prepared cells are plated at a density of 2000/well in 3 ul medium in 1536-well plates and cultured overnight at 35.5C. Cells will be loaded with 1 ul of the homogeneous calcium dye (ABD Bioquest) at room temperature for 40 to 90 minutes. Plates will be loaded into the FDSS kinetic reader and a 1 sec / cycle for 10 second baseline signal will be measured. Compound library will then be added with a pintool at 23 nl and measured kinetically for 3 minutes. This portion of the read is considered the agonist portion of the screen. Following the 3 minutes of incubation, an on board pipettor will deliver 1 ul of capsaicin for a final concentration equal to the EC20. Signal will be measured kinetically for an additional 2 minutes. This portion of the read is considered the allosteric enhancer portion of the screen.\nThe FDSS reader has a standard filter set capable of measuring calcium bound Fluo-8 (ex=480 and em=520 nm)."}
{"smiles": "O=C1CC2(CCCC2)CC(=O)N1CCCCN1CCN(c2ncccn2)CC1", "outcome": "inactive"}
{"smiles": "NCCCNCCSP(=O)(O)O", "outcome": "inactive"}
{"smiles": "COCCc1ccc(OCC(O)CNC(C)C)cc1", "note": "(stereo not given)", "outcome": "inactive"}
{"smiles": "OC(CCN1CCCCC1)(c1ccccc1)C1CCCCC1", "note": "(stereo not given)", "outcome": "inactive"}
{"smiles": "CCn1cc(C(=O)O)c(=O)c2cc3c(cc21)OCO3", "outcome": "inactive"}
{"smiles": "Nc1nc(N)c2nc(-c3ccccc3)c(N)nc2n1", "outcome": "inactive"}
{"smiles": "Cc1nc2c([nH]1)c(=O)n(C)c(=O)n2Cc1ccco1", "outcome": "inactive"}
{"smiles": "NC(N)=NC(=O)Cc1c(Cl)cccc1Cl", "outcome": "inactive"}
{"smiles": "c1ccc2c(c1)CCCC2C1=NCCN1", "note": "(stereo not given)", "outcome": "inactive"}
{"smiles": "CSc1ccc(C(=O)c2[nH]c(=O)[nH]c2C)cc1", "outcome": "inactive"}
{"smiles": "CCN1CCC[C@H]1CNC(=O)c1c(O)c(Cl)cc(Cl)c1OC", "outcome": "inactive"}
{"smiles": "CCOC(=O)C1=C(C)NC(C)=C(C(=O)OC)C1c1cccc(Cl)c1Cl", "note": "(stereo not given)", "outcome": "inactive"}
{"smiles": "NC/C=C/C(=O)O", "outcome": "inactive"}
{"smiles": "CCn1nc(C(=O)O)c(=O)c2cc3c(cc21)OCO3", "outcome": "inactive"}
{"smiles": "CCN(CC)CCNC(=O)c1cc(S(C)(=O)=O)ccc1OC", "outcome": "inactive"}
{"smiles": "CN(C)C(=O)Oc1ccc[n+](C)c1", "outcome": "inactive"}
{"smiles": "CCN(CC)CC(=O)Nc1c(C)cccc1C", "outcome": "inactive"}
{"smiles": "COc1cc(Cc2cnc(N)nc2N)cc(OC)c1OC", "outcome": "inactive"}
{"smiles": "CC(=O)Oc1cc(C(C)C)c(OCCN(C)C)cc1C", "outcome": "inactive"}
{"smiles": "CCCOc1ccccc1-c1nc2n[nH]nc2c(=O)[nH]1", "outcome": "inactive"}
{"smiles": "N[C@@H](COP(=O)(O)O)C(=O)O", "outcome": "inactive"}
{"smiles": "COCCOC(=O)C1=C(C)NC(C)=C(C(=O)OC(C)C)C1c1cccc([N+](=O)[O-])c1", "note": "(stereo not given)", "outcome": "inactive"}
{"smiles": "CCO/C([O-])=N/c1c[n+](N2CCOCC2)no1", "outcome": "inactive"}
{"smiles": "CCCN1C[C@H](CSC)C[C@@H]2c3cccc4[nH]cc(c34)C[C@H]21", "outcome": "inactive"}
{"smiles": "CC(C)[N+](C)(CCOC(=O)C1c2ccccc2Oc2ccccc21)C(C)C", "outcome": "inactive"}
{"smiles": "CCCN(CCC)C(=O)C(CCC(=O)O)NC(=O)c1ccccc1", "note": "(stereo not given)", "outcome": "inactive"}
{"smiles": "NC(Cc1ccc(Cl)cc1)C(=O)O", "note": "(stereo not given)", "outcome": "inactive"}
{"smiles": "Cc1ccc(=O)n(-c2ccccc2)c1", "outcome": "inactive"}
{"smiles": "Cc1nc2ccccn2c(=O)c1CCN1CCC(C(=O)c2ccc(F)cc2)CC1", "outcome": "inactive"}
{"smiles": "NC(=O)N1c2ccccc2C=Cc2ccccc21", "outcome": "inactive"}
{"smiles": "CO[C@@]1(NC(=O)CSCC#N)C(=O)N2C(C(=O)O)=C(CSc3nnnn3C)CS[C@@H]21", "outcome": "inactive"}
{"smiles": "NC(N)=N/N=C/c1c(Cl)cccc1Cl", "outcome": "inactive"}
{"smiles": "COc1cc(C(=O)OCCCN2CCCN(CCCOC(=O)c3cc(OC)c(OC)c(OC)c3)CC2)cc(OC)c1OC", "outcome": "inactive"}
{"smiles": "O=C(O)CCCCCCCC(=O)O", "outcome": "inactive"}
{"smiles": "CCCCCN(CCCCC)C(=O)C(CCC(=O)O)NC(=O)c1ccc(Cl)c(Cl)c1", "note": "(stereo not given)", "outcome": "inactive"}
{"smiles": "C=CCc1ccccc1OCC(O)CNC(C)C", "note": "(stereo not given)", "outcome": "inactive"}
{"smiles": "Cc1nc2sccn2c(=O)c1CCN1CCC(=C(c2ccc(F)cc2)c2ccc(F)cc2)CC1", "outcome": "inactive"}
{"smiles": "C[N+](C)(C)CCOC(N)=O", "outcome": "inactive"}
{"smiles": "NC(=O)c1ncn([C@@H]2O[C@H](CO)[C@@H](O)[C@H]2O)c1O", "outcome": "inactive"}
{"smiles": "CCCN(CCC)CCc1cccc2c1CC(=O)N2", "outcome": "inactive"}
